The results in this text go back to the supplement of paper PMC12819154, “High-throughput peptide-centric local stability assay extends protein–ligand identification to membrane proteins, tissues and bacteria” (Nature Structural & Molecular Biology, 2025).

Sequence of UniProt Q7TSE6 (Q7TSE6 whole entry): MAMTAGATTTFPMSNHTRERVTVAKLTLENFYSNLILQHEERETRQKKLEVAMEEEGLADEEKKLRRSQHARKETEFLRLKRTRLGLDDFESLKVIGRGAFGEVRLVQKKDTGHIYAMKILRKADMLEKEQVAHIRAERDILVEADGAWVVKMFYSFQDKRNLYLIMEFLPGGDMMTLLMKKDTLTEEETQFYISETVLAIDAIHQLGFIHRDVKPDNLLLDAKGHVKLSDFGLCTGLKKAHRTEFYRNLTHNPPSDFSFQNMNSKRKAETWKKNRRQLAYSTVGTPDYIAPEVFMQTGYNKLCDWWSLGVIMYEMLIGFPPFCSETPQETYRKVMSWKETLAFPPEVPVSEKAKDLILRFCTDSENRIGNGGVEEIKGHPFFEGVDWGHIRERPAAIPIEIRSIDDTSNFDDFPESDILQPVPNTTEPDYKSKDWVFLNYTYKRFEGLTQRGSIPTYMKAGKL
Sequence of UniProt Q8BPM2 (Q8BPM2 whole entry): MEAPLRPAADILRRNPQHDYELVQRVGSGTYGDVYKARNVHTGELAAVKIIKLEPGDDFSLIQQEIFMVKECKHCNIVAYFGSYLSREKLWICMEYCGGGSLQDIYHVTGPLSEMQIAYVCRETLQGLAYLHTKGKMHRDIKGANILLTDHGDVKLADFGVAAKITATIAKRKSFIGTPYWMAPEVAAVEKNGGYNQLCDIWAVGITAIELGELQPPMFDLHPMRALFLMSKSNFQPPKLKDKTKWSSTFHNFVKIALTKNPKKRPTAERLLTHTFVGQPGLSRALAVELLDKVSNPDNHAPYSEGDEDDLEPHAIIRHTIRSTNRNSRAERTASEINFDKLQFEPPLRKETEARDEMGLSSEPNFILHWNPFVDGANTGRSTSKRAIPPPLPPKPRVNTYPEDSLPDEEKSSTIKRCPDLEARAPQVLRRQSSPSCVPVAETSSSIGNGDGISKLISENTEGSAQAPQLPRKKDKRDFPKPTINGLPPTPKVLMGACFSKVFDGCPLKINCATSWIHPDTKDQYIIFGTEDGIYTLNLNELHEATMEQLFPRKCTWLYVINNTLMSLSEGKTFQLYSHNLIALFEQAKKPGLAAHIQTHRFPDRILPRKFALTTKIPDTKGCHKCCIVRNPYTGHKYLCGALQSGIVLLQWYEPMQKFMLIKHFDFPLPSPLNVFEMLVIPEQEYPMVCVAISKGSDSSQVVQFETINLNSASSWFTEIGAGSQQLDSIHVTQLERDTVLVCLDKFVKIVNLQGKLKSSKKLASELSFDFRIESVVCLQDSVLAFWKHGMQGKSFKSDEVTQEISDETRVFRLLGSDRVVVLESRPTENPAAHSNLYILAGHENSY
Sequence of UniProt Q8BHC4 (Q8BHC4 whole entry): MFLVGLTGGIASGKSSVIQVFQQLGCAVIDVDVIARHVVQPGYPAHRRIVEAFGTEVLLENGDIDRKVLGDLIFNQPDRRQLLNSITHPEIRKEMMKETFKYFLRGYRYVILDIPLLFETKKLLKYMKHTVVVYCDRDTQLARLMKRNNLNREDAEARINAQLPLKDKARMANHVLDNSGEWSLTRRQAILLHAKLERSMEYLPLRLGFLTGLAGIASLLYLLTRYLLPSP
Sequence of UniProt P14685 (P14685 whole entry): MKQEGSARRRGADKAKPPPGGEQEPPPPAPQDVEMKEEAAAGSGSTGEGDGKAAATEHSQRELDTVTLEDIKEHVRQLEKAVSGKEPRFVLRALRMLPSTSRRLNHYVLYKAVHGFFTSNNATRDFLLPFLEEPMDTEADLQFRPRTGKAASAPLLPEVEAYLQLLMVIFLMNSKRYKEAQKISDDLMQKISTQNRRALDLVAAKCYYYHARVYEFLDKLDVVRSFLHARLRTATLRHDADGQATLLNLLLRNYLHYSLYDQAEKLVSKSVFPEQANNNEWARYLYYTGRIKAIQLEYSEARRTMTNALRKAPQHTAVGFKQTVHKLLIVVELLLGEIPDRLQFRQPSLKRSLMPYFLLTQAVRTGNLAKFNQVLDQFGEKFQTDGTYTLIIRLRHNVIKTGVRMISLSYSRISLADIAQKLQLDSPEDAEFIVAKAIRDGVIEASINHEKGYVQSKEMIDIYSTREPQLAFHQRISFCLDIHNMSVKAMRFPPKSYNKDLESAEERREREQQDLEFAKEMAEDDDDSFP
Sequence of UniProt Q9JM62 (Q9JM62 whole entry): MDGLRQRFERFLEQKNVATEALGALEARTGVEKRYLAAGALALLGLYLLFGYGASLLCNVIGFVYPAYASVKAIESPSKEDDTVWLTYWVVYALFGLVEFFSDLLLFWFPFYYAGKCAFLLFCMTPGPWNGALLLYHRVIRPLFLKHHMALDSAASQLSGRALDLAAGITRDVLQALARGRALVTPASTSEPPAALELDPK
Sequence of UniProt O55047 (O55047 whole entry): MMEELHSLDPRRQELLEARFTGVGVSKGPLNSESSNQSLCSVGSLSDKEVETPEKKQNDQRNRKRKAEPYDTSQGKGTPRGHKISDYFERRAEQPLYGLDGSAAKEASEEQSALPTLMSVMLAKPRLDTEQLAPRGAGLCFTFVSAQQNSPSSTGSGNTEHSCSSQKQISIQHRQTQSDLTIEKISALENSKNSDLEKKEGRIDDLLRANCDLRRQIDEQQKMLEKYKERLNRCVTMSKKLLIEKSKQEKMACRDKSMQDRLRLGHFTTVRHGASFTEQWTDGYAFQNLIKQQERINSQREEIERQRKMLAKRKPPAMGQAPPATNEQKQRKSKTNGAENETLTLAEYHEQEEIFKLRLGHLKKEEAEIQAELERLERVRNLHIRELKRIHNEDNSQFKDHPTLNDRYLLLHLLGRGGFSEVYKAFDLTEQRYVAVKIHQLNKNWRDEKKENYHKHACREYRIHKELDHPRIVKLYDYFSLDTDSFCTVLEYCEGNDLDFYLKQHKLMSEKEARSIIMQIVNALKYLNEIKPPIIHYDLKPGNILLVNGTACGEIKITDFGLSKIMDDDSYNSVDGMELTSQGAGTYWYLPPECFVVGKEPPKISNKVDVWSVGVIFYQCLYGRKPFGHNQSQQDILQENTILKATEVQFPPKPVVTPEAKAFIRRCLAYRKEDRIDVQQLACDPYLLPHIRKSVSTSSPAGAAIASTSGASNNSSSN
Sequence of UniProt P24549 (P24549 whole entry): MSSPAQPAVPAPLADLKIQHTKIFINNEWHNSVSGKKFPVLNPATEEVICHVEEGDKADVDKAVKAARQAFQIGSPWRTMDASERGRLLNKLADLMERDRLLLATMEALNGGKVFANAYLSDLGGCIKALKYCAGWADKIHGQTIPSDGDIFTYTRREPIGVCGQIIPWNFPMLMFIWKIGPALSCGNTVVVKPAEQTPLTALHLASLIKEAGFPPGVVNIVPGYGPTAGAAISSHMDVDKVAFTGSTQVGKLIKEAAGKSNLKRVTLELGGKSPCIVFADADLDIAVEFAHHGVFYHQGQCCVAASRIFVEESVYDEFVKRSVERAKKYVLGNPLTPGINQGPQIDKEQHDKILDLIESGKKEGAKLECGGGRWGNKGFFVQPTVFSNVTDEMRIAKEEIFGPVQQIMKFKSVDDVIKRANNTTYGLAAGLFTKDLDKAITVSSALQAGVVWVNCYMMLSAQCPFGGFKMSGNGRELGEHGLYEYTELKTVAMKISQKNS
Sequence of UniProt Q8VCR2 (Q8VCR2 whole entry): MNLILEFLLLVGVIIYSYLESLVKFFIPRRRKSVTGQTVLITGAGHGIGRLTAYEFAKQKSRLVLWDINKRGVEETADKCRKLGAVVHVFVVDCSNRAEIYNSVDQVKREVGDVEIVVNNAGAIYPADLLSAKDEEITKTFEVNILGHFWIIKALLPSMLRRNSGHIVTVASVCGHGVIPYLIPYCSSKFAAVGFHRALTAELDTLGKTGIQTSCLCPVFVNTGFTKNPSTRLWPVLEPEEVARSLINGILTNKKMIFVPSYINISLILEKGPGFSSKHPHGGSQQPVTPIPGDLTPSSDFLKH
Sequence of UniProt Q9EPJ9 (Q9EPJ9 whole entry): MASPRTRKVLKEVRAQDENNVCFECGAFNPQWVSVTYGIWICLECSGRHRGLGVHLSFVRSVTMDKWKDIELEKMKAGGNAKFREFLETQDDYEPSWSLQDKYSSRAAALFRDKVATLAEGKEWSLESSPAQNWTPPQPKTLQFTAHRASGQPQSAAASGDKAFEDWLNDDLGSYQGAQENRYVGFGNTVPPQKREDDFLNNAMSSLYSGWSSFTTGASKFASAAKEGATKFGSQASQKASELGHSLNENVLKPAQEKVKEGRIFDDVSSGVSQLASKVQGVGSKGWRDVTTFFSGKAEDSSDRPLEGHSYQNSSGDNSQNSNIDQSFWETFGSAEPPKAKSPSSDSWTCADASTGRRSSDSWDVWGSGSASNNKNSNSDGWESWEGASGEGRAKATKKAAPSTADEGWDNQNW
Sequence of UniProt Q9EQC1 (Q9EQC1 whole entry): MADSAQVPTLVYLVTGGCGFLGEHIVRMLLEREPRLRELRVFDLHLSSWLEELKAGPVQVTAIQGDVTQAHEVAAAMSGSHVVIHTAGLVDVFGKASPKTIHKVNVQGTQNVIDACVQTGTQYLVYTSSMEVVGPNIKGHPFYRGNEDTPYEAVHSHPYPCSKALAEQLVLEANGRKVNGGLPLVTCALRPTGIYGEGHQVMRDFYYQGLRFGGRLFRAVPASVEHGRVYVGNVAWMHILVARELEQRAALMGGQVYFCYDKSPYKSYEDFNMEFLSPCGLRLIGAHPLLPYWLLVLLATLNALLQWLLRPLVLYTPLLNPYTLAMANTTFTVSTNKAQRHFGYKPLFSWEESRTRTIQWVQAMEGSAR

Compound in the assay: CN[C@@H]1C[C@H]2O[C@@](C)([C@@H]1OC)n1c3ccccc3c3c4c(c5c6ccccc6n2c5c31)C(=O)NC4 [staurosporine]
As to the kind of experiment: log2 fold change of tryptic peptide abundance, ligand vs vehicle (limited proteolysis) (log2 ratio); higher = more trypsin-susceptible (destabilized). The conditions noted are these: ligand concentration: 20 uM; sample: mouse liver crude lysate; replicate design: treated separately.
As to “UniProt Q9EQC1 (peptide sequence: DFYYQGLR, peptide start residue: 204)”, the log2 fold change is -0.862. Then “UniProt P47911 (peptide sequence: HQEGEIFDTEK, peptide start residue: 235)”, with 0.281; and “UniProt Q9EPJ9 (peptide sequence: DVTTFFSGK, peptide start residue: 289)”, with 0.513.

In the case of “UniProt O55047 (peptide sequence: YLLLHLLGR, peptide start residue: 408)”, the log2 fold change was -1.75.

For “UniProt Q7TSE6 (peptide sequence: LSDFGLCTGLKK, peptide start residue: 228)”, the log2 fold change is -2.66. The figure for “UniProt Q9JM62 (peptide sequence: NVATEALGALEAR, peptide start residue: 16)” is 0.439. The figure for “UniProt Q8VCR2 (peptide sequence: ALLPSMLR, peptide start residue: 154)” is -0.279; for “UniProt Q8BPM2 (peptide sequence: LLTHTFVGQPGLSR, peptide start residue: 271)” it is -1.27. On to “UniProt P14685 (peptide sequence: ISLADIAQK, peptide start residue: 413)”, for which the log2 fold change is -0.355.

In the case of “UniProt P24549 (peptide sequence: SVDDVIKR, peptide start residue: 413)”, the log2 fold change is -0.205. The figure for “UniProt Q8BHC4 (peptide sequence: HVVQPGYPAHR, peptide start residue: 37)” is 0.384.

With “UniProt P27659 (peptide sequence: LLPLRQKK, peptide start residue: 170)”, the log2 fold change was -0.616.
